# Laboratory results from PubChem BioAssay AID588689 (Southern Research Specialized Biocontainment Screening …, 2011).
# The whole screen tested about 340,000 compounds, of which about 1,000 (0.29%) were called active. No stated cut-off is given here; in the data, inconclusive means inhibition above about 29% without an active follow-up result; inactive means below that. A selection follows. Entries with a potency or affinity are not part of this list.
# Molecular target: Genome polyprotein (Dengue virus type 2 (strain 16681-PDK53)) (UniProt P29991)
# Experiment: flavivirus cap methylation enzyme inhibition – biochemical, confirmation dose response, primary screen (AID 588689)
# Conditions: Dengue-2 NS5 methyltransferase capping enzyme assay, at 25 µM, stronger effect = higher value
# [1] = measured here: pilot screen replicate inhibition
SMILES,inhibition,inhibition [1] [%]
O=C(O)c1cnc(-c2ccccc2)nc1Sc1ccc(Cl)cc1Cl,4.03% (inactive),–
Cc1cccc(C2=NN(c3ccccc3)[C@@H](C(=O)N3CCOC3=O)[C@@H]2C)c1,-1.32% (inactive),4.88
CCOC(=O)c1cc(=O)nc(N)s1,-4.03% (inactive),–
O=C(COc1ccc([N+](=O)[O-])cc1)NCC(c1cccs1)N1CCOCC1 (stereo not drawn),4.32% (inactive),–
CC(C)(C)OC(=O)N1CCC(CC2CC(c3ccccc3)=NO2)(C(=O)O)CC1 (stereo not drawn),-3.93% (inactive),–
O=S(=O)(Nc1ccccc1N1CCCCC1)c1ccccc1,1.3% (inactive),–
S=C(Nc1ccc(Br)cc1Cl)N1CCCC1,-2.6% (inactive),–
COc1ccc(C2=CC(=O)C[C@H](c3ccc(OC)c(OC)c3)C2)cn1,-0.4% (inactive),–
O=C(O)CN1CCN(Cc2cccc(Cl)c2)C1=O,-1.31% (inactive),–
CCCC(C1=C(O)CC(C)(C)CC1=O)C1C(=O)CC(C)(C)CC1=O (stereo not drawn),-11.2% (inactive),–
CC1(C)CC(=O)C(CC2=C(O)CC(C)(C)CC2=O)C(=O)C1,-33.8% (inactive),–
CC(C)c1cc(C(=O)NCc2cccnc2)no1,1.6% (inactive),–
O=C(NNc1ccccc1[N+](=O)[O-])Nc1ccccc1,-1.39% (inactive),–
CC1CCc2c(sc3ncnc(SCC(=O)Nc4ccc(C(=O)O)cc4)c23)C1 (stereo not drawn),-4.98% (inactive),–
COc1cc(NC(=O)CSc2ncnc3sc4c(c23)CCCC4)c(C(=O)O)cc1OC,-3.33% (inactive),–
COCCNC(=O)C(=O)c1c(-c2ccccc2)[nH]c2ccccc12,1.52% (inactive),–
O=C(Nc1ccc(S(=O)(=O)N2CCOCC2)cc1)c1ccc2c(c1)S(=O)(=O)c1ccccc1C2=O,-4.52% (inactive),–
O=C(Nc1cc(S(=O)(=O)N2CCOCC2)ccc1N1CCCC1)c1ccc2c(c1)S(=O)(=O)c1ccccc1C2=O,-7.41% (inactive),–
COCc1nc(-c2cc(Br)ccc2OC)no1,-4.06% (inactive),–
CCn1c(O)c(C=Nc2ccccc2)oc1=S,-8.34% (inactive),–
Cc1nc2ccc(NC(=O)c3ccc(Cl)c([N+](=O)[O-])c3)cc2s1,-4.44% (inactive),–
Cc1nc2ccc(NC(=O)c3ccc([N+](=O)[O-])cc3[N+](=O)[O-])cc2s1,-5.18% (inactive),–
COc1cccc(NC(=S)N2CCC(c3ccc(C)cc3)C2)c1 (stereo not drawn),-1.96% (inactive),–
COc1ccc(CCNC(=O)c2nnn(CC(=O)Nc3c(C)cc(C)cc3C)c2N)cc1OC,-7.1% (inactive),–

SMILES,inhibition,inhibition [1] [%]
CC1(C)CC(=O)C(C(c2ccccc2F)C2C(=O)CC(C)(C)CC2=O)C(=O)C1,22.6% (inactive),–
COc1cc(NC(=O)c2ccc(COCC(F)(F)F)o2)cc(OC)c1OC,0% (inactive),–
COc1cc(C(O)C(=O)O)ccc1O (stereo not drawn),-7.33% (inactive),–
CCOc1ccc(CC(=O)C2C(=O)CC(C)(C)CC2=O)cc1OCC,-13.1% (inactive),–
COc1ccc(NC(=O)c2ccc(COCC(F)(F)F)cc2)cc1OC,-2.91% (inactive),–
COc1cc(C(C2C(=O)CC(C)(C)CC2=O)C2C(=O)CC(C)(C)CC2=O)ccc1OC(C)=O,-2.35% (inactive),–
COc1ccc(N2C(=O)CC(C)(C)CC2=O)cc1OC,0% (inactive),–
O=C(/C=C1\SC(=O)NC1=O)Nc1ccc(F)cc1,0% (inactive),–
Cc1cc(Br)ccc1NC(=O)CNC(=O)CSc1n[nH]c(N)n1,-4.68% (inactive),–
O=C(COC(=O)c1cc(Cl)ccc1O)Nc1cc(C(F)(F)F)ccc1N1CCOCC1,-3.11% (inactive),–
CCCN1Cc2cccc(C(=O)NCCc3cccc(C)c3)c2C1=O,3.25% (inactive),–
COc1cc(C2CC(=O)OC3=C2C(=O)CC(C)(C)C3)cc(OC)c1OC (stereo not drawn),2.26% (inactive),–
COc1cc(NC2=CC(=O)CC(C)(C)C2)cc(OC)c1OC,1.61% (inactive),–
CCOc1ccc(S(=O)(=O)NC(C)(C)C)cc1-c1nc2c(C(C)(C)C)nn(C)c2c(=O)[nH]1,-2.73% (inactive),–
Cc1cc[n+](-c2ccccc2)c2ccccc12,-10.7% (inactive),–
O=C(CSCc1c(F)cccc1Cl)NCc1ccco1,-1.37% (inactive),–
CCN(CC)S(=O)(=O)c1ccc(C(=O)NCC2CCCCC2)cc1,2.49% (inactive),–
O=C(Nc1ccc(F)cc1)c1cc2cc(Cl)ccc2[nH]1,1.32% (inactive),–
COc1ccc(-c2ccc(SCC(=O)N3CC(=O)Nc4ccccc43)nn2)cc1,-4.15% (inactive),–
CCn1cc(/C=C/C(=O)NCc2c(C)nn(C)c2C)cn1,-7.26% (inactive),–
COc1ccccc1OCCCOc1cccc(/C=C2\SC(=O)NC2=O)c1,-1.96% (inactive),6.37
O=C1NC(=S)N/C1=C/c1ccc2ccccc2c1,5.93% (inactive),2.73
O=C1NC(=S)S/C1=C\c1ccc2ccccc2c1,-15.5% (inactive),–
Cc1ccc(OCCN2C(=O)c3ccccc3C2=O)c(C)c1,1.61% (inactive),–

SMILES,inhibition,inhibition [1] [%]
O=C1NC(=O)/C(=C/c2cccc(O)c2)N1,1.96% (inactive),–
C(=N\n1cnnc1)/c1cccc(OCCOc2ccccc2)c1,-9.55% (inactive),–
CNC(=O)NC(=O)CSc1nc2cc(C(=O)OC)ccc2c(=O)n1-c1ccccc1,-2.77% (inactive),–
COc1ccc2nc(C)cc(SCC(NC(C)=O)C(=O)OC(C)C)c2c1 (stereo not drawn),0.78% (inactive),–
COc1ccccc1C(=O)Nc1ncc2c(n1)CC(c1ccco1)CC2=O (stereo not drawn),-1.36% (inactive),–
O=C(NCc1ccccn1)c1cc(S(=O)(=O)N2CCCCCC2)ccc1Cl,1.3% (inactive),–
COc1cc(C(=O)O/N=C2\C=CC(=O)C(C)=C2)cc(OC)c1OC,-39% (inactive),–
Oc1ccc(/C=N/N2CCN(C3c4ccccc4-c4ccccc43)CC2)cc1,-2.06% (inactive),–
COc1ccc(OC)c2c1CCC2=O,0% (inactive),–
COc1ccc(N)c2c1C(=O)c1ccccc1C2=O,-1.95% (inactive),–
CCOc1ccc(S(=O)(=O)N2CCCCC2)cc1NC(=O)C1COc2ccccc2O1 (stereo not drawn),1.45% (inactive),–
O=C(NCc1ccccc1)c1cnc(Cl)c(Cl)c1,-7.44% (inactive),–
COC(=O)c1ccc(COc2cccnc2[N+](=O)[O-])cc1,0% (inactive),–
O=C(N/N=C/c1cccc(Cl)c1)C1CCCC1,0% (inactive),–
Cc1cccc(C(=O)Nc2ccc(O)cc2C(=O)O)c1,14.3% (inactive),–
CC(=O)Nc1cccc(C(=O)Nc2ccccc2C(=O)O)c1,3.9% (inactive),–
O=C(Nc1ccccc1C(=O)O)c1cccc(F)c1,3.35% (inactive),–
O=C(Nc1ccccc1C(=O)O)c1ccccc1,-0.69% (inactive),–
Cc1ccc(C(=O)Nc2ccc(O)cc2C(=O)O)cc1,-8.03% (inactive),–
O=C(Nc1ccccc1C(=O)Nc1ccccc1C(=O)O)c1ccccc1,2.59% (inactive),–
O=C(Nc1ccccc1C(=O)O)c1cccc(S(=O)(=O)Nc2ccc(Br)cc2)c1,22.4% (inactive),–
Cc1ccc(C(=O)Nc2ccccc2C(=O)O)cc1S(=O)(=O)Nc1ccccc1,3.97% (inactive),–
Cc1cccc(N(CC(O)CN2CCOCC2)S(=O)(=O)c2ccccc2)c1 (stereo not drawn),0% (inactive),–
Cc1cc(-c2ccccc2N)n[nH]1,-5.29% (inactive),–

SMILES,inhibition,inhibition [1] [%]
CCN(C(=O)COC(=O)c1ccccc1NCCO)c1cccc2ccccc12,6.52% (inactive),–
COc1ccc(NC(=O)c2ccc(-c3ccccc3C(F)(F)F)o2)cc1,-7.03% (inactive),–
COc1cc(C2c3cc4c(cc3OC(NCCc3ccccc3)C2C)OCO4)cc(OC)c1OC (stereo not drawn),-4.03% (inactive),–
COc1ccc(S(N)(=O)=O)cc1C(=O)OCC(=O)Nc1sccc1C#N,-21% (inactive),–
COc1ccccc1N(CC(=O)NCCSc1ccccc1)S(=O)(=O)c1ccccc1,-5.79% (inactive),–
O=C(CSc1ncn[nH]1)N1N=C2/C(=C/c3ccco3)CCCC2C1c1ccco1 (stereo not drawn),-4.57% (inactive),–
Cc1ccccc1C(=O)Nc1nnc(SC(C)C)s1,-3.88% (inactive),–
Cc1ccc(-n2nc3c(=O)n(CC(=O)NCCCc4ccccc4)nc(C)c3c2C)cc1,-3.57% (inactive),–
CC(C)(C)OC(=O)N1CCCC(C(=O)CC#N)C1 (stereo not drawn),-13.4% (inactive),–
CC1/C(=N/O)CC(c2ccccc2)NC1c1ccccc1 (stereo not drawn),3.42% (inactive),–
COCCNc1nc(NCc2ccccc2)c2cnn(C)c2n1,-7.24% (inactive),–
CN(C)CCCN1CC(=O)N2[C@@H](Cc3c([nH]c4ccccc34)C2(C)C)C1=O,5.89% (inactive),–
COc1ccc(CCC(=O)Nc2sc(C(=O)N(C)C)c(C)c2C#N)cc1,2.58% (inactive),–
Cc1ccc(Nc2ccc(C(=O)O)cc2[N+](=O)[O-])cc1,17% (inactive),–
COc1ccc(Nc2ccc(C(=O)O)cc2[N+](=O)[O-])cc1,3.64% (inactive),–
COc1ccc(C(C)=O)cc1COC(=O)CNC(=O)C1CCCCC1,10.9% (inactive),–
Cc1cccc(-c2nnc(SCC3CNC(=O)O3)n2-c2ccc(Cl)cc2)c1 (stereo not drawn),-12.5% (inactive),–
Cc1sc(NC(=O)C2C3C=CC(C3)C2C(=O)O)c(C(N)=O)c1-c1ccc(C(C)C)cc1 (stereo not drawn),-5.14% (inactive),–
Cc1sc(NC(=O)C2C3CCC(C3)C2C(=O)O)c(C(N)=O)c1-c1ccc(C(C)(C)C)cc1 (stereo not drawn),7.13% (inactive),–
Cc1sc(NC(=O)C2CCCCC2C(=O)O)c(C(N)=O)c1-c1ccccc1 (stereo not drawn),-2.08% (inactive),–
CC(C)=C1C2CCC1C(C(=O)Nc1sc(C)c(-c3ccc(C(C)C)cc3)c1C(N)=O)C2C(=O)O (stereo not drawn),2.89% (inactive),–
COc1ccc(NC(=O)CN2CCN(S(=O)(=O)N(C)C)CC2)cc1,2.61% (inactive),3.63
